This is one part of a sample in which hits are shown more often than they occur.
TDP1 cell noCPT: qHTS for Inhibitors of human tyrosyl-DNA phosphodiesterase 1 (TDP1): qHTS in cells in absence of CPT | DT40 Tdp1-/- hTDP1 cells, no CPT, ATP luminescence, 48 h | Potency, µM (titrated, usually from 46.2 µM), actives largely listed as inhibitors | hit rate 15% among 420,000 | AID 686978, 2013; also: nearly all actives have a fitted effect of over 55% in size
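Camptothecin absent (DMSO only). Human TDP1-complemented DT40 knockout cells, 400 cells/well, 37 °C for minimum 48 hr; ATP measured via CellTiter-Glo, 30 min dark incubation, luminescence.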
ALOX12 inh: Primary qHTS assay for inhibitors of human arachidonate 12S-lipoxygenase (ALOX12): Round 2 | purified 12hLO, xylenol orange hydroperoxide absorbance | Potency, µM (highest dose often 108 µM), actives largely listed as inhibitors | hit rate 1.1% among 580,000 | AID 1671190, 2021
Target sequence (P18054 whole entry, looked up): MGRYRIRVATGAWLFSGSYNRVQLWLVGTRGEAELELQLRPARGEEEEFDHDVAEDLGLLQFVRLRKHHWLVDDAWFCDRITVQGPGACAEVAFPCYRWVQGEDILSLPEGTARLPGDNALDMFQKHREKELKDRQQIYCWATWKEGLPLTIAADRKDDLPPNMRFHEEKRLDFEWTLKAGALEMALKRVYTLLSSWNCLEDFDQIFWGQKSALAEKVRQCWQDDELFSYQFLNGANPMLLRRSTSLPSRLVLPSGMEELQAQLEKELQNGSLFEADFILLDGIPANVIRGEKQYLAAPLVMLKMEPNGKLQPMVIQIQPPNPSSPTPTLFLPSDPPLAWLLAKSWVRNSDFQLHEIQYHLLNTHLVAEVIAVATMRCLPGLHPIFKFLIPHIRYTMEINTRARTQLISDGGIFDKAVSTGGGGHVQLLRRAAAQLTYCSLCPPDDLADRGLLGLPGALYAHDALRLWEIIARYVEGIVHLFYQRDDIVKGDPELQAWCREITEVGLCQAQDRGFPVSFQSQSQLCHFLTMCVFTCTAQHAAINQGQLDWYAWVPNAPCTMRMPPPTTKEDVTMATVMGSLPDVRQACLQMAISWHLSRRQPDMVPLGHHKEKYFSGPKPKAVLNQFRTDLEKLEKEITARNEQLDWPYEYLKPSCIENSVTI
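Hydroperoxide product was detected by ferrous iron/xylenol orange as the 573 to 405 nm absorbance ratio. Arachidonic acid at 40 uM (final) was turned over for 30 min at room temperature by 150 nM human 12hLO, pH 7.0 Hepes buffer, after 15 min compound preincubation.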
DT40 TDP1 CPT: qHTS for Inhibitors of human tyrosyl-DNA phosphodiesterase 1 (TDP1): qHTS in cells in presence of CPT. chicken DT40 Tdp1-/-;hTDP1 cells + 20 nM CPT, ATP luminescence, 48 h. Potency, µM (highest dose often 46.2 µM), actives largely listed as inhibitors. hit rate 12% among 420,000; also: nearly all actives have a fitted effect of over 55% in size
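Chicken DT40 Tdp1-/- cells stably complemented with human TDP1 were seeded at 400 cells/well in medium containing 20 nM camptothecin, exposed to pin-transferred compounds, and grown at 37 °C for at least 48 hr. Viability was read as ATP luminescence.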
HT1080-NT tox: qHTS for induction of synthetic lethality in tumor cells producing 2HG: qHTS for the HT-1080-NT fibrosarcoma cell line; AID 686970, 2013; Potency, µM (titrated, usually from 46.1 µM), most hits filed as cytotoxic; HT-1080-NT fibrosarcoma viability, CellTiter-Glo ATP luminescence, 48 h; hit rate 1.6% among 360,000;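 also: NT is the 2HG producing partner of a matched IDH1 knockdown line; nearly all actives have a fitted effect of over 55% in size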
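HT-1080-NT fibrosarcoma cells (2HG-overproducing), 750 cells/well in RPMI with 5% FBS, dosed after 2 h and incubated 48 h at 37C. CellTiter-Glo luminescence normalized to DMSO and no-cell wells; concentration-response curves fitted and classed.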
IL-1B inflam inh: qHTS for Inhibitors of Inflammasome Signaling: IL-1-beta AlphaLISA Primary Screen; THP-1 LPS/ATP IL-1B secretion, AlphaLISA, 16 h; active compounds read low; activity change, % at 57.5 µM; hit rate 4.7% among 360,000; in the data active = activity change below about -50%; inconclusive = mostly about -30% to -49%
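THP-1 cells pretreated 1 hr with compounds (up to 57.5 uM final), then stimulated with LPS (250 ng/mL final) plus ATP (1.25 mM final); secreted IL-1B measured by AlphaLISA after 16 hr, decreased signal indicating inhibition.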
HT1080 IDH1KD tx: qHTS for induction of synthetic lethality in tumor cells producing 2HG: qHTS for the HT-1080-IDH1KD cell line; Potency, µM (highest dose often 46.1 µM), actives largely listed as cytotoxic; HT-1080 IDH1 knockdown viability, ATP luminescence, 48 h; hit rate 2% among 360,000; AID 686971, 2013
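After a 2 h attachment period, IDH1KD HT-1080 cells took pin-transferred compound for 48 h at 37 °C; ATP-based luminescence after 10 min room-temperature reagent incubation reported viability.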
Large screens that a line does not name were inactive. Unless noted, calls follow the shape of the dose curve; as a rule, active = well fitted curve in the direction sought with a large enough effect; inconclusive = small, poorly fitted or top-dose-only effect, or another doubt; inactive = no such curve, though single readings can be large; an effect the other way counts as inactive or inconclusive.

CN(C)CCOC1(Cc2ccc(F)cc2)CCC(C(C)(C)C)CC1 (stereo not drawn)	TDP1 cell noCPT 18µM, DT40 TDP1 CPT inconclusive, IL-1B inflam inh -104
C/C(=N\NC(=O)c1ccc(NS(=O)(=O)c2cccs2)cc1)c1cccs1	IL-1B inflam inh -52.3
Cc1nn(-c2nncc(-c3ccccc3)n2)c2c1C(c1cccc(O)c1)CC(=O)N2 (stereo not drawn)	none (no result: TDP1 cell noCPT, DT40 TDP1 CPT, HT1080-NT tox, IL-1B inflam inh, HT1080 IDH1KD tx)
CC(=O)c1c(C)[nH]c(C(=O)Nc2cccc(C(F)(F)F)c2)c1C	TDP1 cell noCPT 21µM, DT40 TDP1 CPT inconclusive, HT1080-NT tox inconclusive, IL-1B inflam inh -73, HT1080 IDH1KD tx inconclusive
CCOC(=O)N1CCN(C(=O)c2cccc(OC)c2O)CC1	none
CC(C(=O)N1CCc2ccccc21)N1CCN(S(=O)(=O)c2cccc(C(F)(F)F)c2)CC1 (stereo not drawn)	TDP1 cell noCPT 13µM, DT40 TDP1 CPT inconclusive
CCOc1ccc(CCNC(=O)COC(=O)c2[nH]c(C)c(C(C)=O)c2C)cc1OCC	TDP1 cell noCPT 21µM, DT40 TDP1 CPT inconclusive, HT1080 IDH1KD tx inconclusive
Cc1cc(C)c2nc(NC(=O)CCCn3c(=O)oc4ccccc43)sc2c1	none (no result: TDP1 cell noCPT, DT40 TDP1 CPT, HT1080-NT tox, IL-1B inflam inh, HT1080 IDH1KD tx)
COc1ccc(Nc2nc3ccccc3nc2NS(=O)(=O)c2ccc3c(c2)OCCO3)cc1Cl	none (no result: TDP1 cell noCPT, DT40 TDP1 CPT, HT1080-NT tox, IL-1B inflam inh, HT1080 IDH1KD tx)
COCc1cc(C)nc(OCC(=O)N/N=C/c2cc(C)n(-c3c(C)cccc3C)c2C)c1C#N	TDP1 cell noCPT inconclusive, HT1080-NT tox inconclusive, HT1080 IDH1KD tx inconclusive
Cc1cccc(CN2CCc3c([nH]c4ccccc34)C2)c1	TDP1 cell noCPT 18.4µM, DT40 TDP1 CPT 20.6µM, IL-1B inflam inh inconclusive
COc1cc(C(=O)N2CCCc3ccccc32)cc(OC)c1OC	TDP1 cell noCPT 21µM, DT40 TDP1 CPT 18µM, HT1080-NT tox inconclusive, HT1080 IDH1KD tx inconclusive
CC(C(=O)N1CCc2ccccc21)N1CCN(S(=O)(=O)c2ccc3c(c2)OCCCO3)CC1 (stereo not drawn)	TDP1 cell noCPT inconclusive, DT40 TDP1 CPT inconclusive
COc1ccc(NC(=O)C2Cc3c(-c4ccco4)ccnc3O2)cc1OC (stereo not drawn)	TDP1 cell noCPT inconclusive, DT40 TDP1 CPT 23.1µM
COc1cccc(/C=C2\SC(=S)N(N3CCOCC3)C2=O)c1OC	none
Cc1cc(/C=N/NC(N)=S)c(C)n1-c1cccc(Cl)c1	TDP1 cell noCPT 16.4µM, ALOX12 inh 39.8µM, DT40 TDP1 CPT 13µM
Cc1cc(Br)ccc1NC(=O)CC1CC2CCC1C2 (stereo not drawn)	none (no result: TDP1 cell noCPT, DT40 TDP1 CPT, HT1080-NT tox, IL-1B inflam inh, HT1080 IDH1KD tx)
Cc1c(C)c2cc(Cl)c(O)c(CN3CCCC(C)C3)c2oc1=O (stereo not drawn)	none
C=C(C)c1cccc(C(C)(C)NC(=O)NCc2ccncc2)c1	none
CN(Cc1cn(-c2ccccc2)nc1-c1ccc2c(c1)OCO2)Cc1nccn1C	TDP1 cell noCPT 23µM, DT40 TDP1 CPT 26µM, IL-1B inflam inh inconclusive
S=c1nc(-c2ccco2)[nH][nH]1	ALOX12 inh 6.31µM
CNC(=O)c1[nH]cnc1C(=O)N[C@@H](CCCCNC(=O)OC(C)(C)C)C(=O)OC(C)(C)C	DT40 TDP1 CPT inconclusive
N=c1n(CCN2CCCCC2)c2ccccc2n1CC(O)COc1ccc(Cl)cc1Cl (stereo not drawn)	TDP1 cell noCPT 4.6µM, ALOX12 inh inconclusive, DT40 TDP1 CPT 3.7µM (no result: HT1080-NT tox, IL-1B inflam inh, HT1080 IDH1KD tx)
CCC1CN(C(=O)Nc2cccc(C)c2)c2cc(C)ccc2O1 (stereo not drawn)	TDP1 cell noCPT 21µM, ALOX12 inh inconclusive, DT40 TDP1 CPT inconclusive
CCn1cc(C#N)c(=O)n(Cc2nnc(-c3ccccc3)o2)c1=O	none (no result: TDP1 cell noCPT, DT40 TDP1 CPT, HT1080-NT tox, IL-1B inflam inh, HT1080 IDH1KD tx)
